From ChEMBL document CHEMBL3988442, “University of Dundee, Small-Polar-MMV Screening Library” (2021) come the findings set out here.

Design in all cases: scale not given: direction of the effect not stated beside the values
For assay [1], the target named is Protein translocase subunit SecA (Escherichia coli (strain K12)) (UniProt P10408). The experiment in a line: Assay to Identify E. coli SecA ATPase Inhibitors. In kind it is functional. Particulars: 30 µM.
In assay [2] the target is T1, Ubiquitin-activating enzyme e1, putative (Leishmania donovani (strain BPK282A1)) (UniProt E9BSI1).
T1 sequence (whole entry): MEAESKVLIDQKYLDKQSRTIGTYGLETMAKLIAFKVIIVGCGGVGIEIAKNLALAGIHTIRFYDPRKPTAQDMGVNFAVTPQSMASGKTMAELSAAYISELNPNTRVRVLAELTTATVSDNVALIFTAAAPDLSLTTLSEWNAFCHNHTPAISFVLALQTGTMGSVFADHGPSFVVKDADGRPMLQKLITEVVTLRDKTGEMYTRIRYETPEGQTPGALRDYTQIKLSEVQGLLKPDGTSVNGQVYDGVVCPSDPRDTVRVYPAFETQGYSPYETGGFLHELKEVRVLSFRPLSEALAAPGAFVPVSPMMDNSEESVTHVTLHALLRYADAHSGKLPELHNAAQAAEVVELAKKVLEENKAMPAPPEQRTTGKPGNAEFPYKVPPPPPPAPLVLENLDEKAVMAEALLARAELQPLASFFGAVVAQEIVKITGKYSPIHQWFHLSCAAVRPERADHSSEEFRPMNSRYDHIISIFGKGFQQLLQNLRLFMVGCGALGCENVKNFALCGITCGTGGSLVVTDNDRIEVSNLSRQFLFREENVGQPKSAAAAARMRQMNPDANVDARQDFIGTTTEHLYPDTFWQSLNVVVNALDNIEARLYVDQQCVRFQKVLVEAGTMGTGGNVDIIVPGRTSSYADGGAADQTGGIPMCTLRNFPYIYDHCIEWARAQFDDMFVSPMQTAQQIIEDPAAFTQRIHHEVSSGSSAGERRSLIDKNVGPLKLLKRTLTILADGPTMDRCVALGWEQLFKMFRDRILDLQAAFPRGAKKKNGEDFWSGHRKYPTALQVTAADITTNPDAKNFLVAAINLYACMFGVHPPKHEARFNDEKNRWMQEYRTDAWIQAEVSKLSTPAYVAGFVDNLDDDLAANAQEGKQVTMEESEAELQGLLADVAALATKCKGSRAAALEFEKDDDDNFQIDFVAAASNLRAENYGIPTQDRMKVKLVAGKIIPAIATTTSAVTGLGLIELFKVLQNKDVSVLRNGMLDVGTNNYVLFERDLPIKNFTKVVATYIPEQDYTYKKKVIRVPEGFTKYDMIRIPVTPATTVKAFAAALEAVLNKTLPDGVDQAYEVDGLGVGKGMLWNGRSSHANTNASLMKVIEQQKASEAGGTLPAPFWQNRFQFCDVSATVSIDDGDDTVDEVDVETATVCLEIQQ
The assay is described as follows: Leishmania donovani Ubiquitin Activating Enzyme (LdE1). To be noted: 30 µM. The assay is classed as functional.

Assay [3] deals with AMP-activated protein kinase, AMPK (Homo sapiens) (UniProt P54646+O43741+P54619+Q9UGJ0+Q9Y478+Q13131+Q9UGI9). The experiment in a line: AMP-dependent Kinase enzyme assay. An in vitro enzyme assay that detects ADP turnover that is directly proportional to AMPK activity. This uses naive AMPK that is activated during the assay with MK-8722. To be noted: 30 µM. In kind it is functional.

For assay [4], the target named is Sialic acid-binding Ig-like lectin 9 (Homo sapiens) (UniProt Q9Y336). The experiment in a line: Hs-Siglec9 ALPHAscreen SOP 20170721. To be noted: 10 µM.
Sequence of Sialic acid-binding Ig-like lectin 9 (Homo sapiens) (Q9Y336 whole entry): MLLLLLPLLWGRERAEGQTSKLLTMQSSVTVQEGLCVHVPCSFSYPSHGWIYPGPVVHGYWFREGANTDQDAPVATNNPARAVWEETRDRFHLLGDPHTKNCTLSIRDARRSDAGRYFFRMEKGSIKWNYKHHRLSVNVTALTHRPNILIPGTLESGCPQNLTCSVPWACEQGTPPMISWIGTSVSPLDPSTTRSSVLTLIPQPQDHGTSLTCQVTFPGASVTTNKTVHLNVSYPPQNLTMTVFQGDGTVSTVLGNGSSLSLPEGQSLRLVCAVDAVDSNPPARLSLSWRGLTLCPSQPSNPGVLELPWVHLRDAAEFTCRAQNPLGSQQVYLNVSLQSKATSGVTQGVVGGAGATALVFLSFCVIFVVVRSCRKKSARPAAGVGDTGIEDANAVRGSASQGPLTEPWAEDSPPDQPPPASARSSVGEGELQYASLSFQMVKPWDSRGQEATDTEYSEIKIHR
Another assay has as its system Trypanosoma cruzi. The assay is described as follows: Trypanosoma cruzi phosphomannomutase and mannose-1-phosphate guanylyltransferase assay. In kind it is functional. To be noted: 10 µM.
Assay [5] deals with T2, Arginase-2, mitochondrial (Homo sapiens) (UniProt P78540).
T2 sequence (whole entry): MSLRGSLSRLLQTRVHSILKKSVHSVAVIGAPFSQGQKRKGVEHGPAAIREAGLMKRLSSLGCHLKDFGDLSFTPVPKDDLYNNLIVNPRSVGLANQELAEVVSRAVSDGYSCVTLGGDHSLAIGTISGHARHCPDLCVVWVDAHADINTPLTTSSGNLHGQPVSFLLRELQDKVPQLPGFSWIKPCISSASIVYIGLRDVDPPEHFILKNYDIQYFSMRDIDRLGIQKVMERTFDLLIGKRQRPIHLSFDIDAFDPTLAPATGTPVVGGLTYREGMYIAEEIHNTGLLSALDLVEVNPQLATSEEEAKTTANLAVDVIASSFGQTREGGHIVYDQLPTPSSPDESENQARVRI
The experiment in a line: in vitro enzyme assay to detect the production of urea directly proportional to the activity of Arginase II. Also: in the data most compounds retested in dose-response had high values. Particulars: 33.3 µM. In kind it is functional.

In assay [6] the target is T3, Proteasome subunit beta (Trypanosoma cruzi) (UniProt O96673).
T3 sequence (whole entry): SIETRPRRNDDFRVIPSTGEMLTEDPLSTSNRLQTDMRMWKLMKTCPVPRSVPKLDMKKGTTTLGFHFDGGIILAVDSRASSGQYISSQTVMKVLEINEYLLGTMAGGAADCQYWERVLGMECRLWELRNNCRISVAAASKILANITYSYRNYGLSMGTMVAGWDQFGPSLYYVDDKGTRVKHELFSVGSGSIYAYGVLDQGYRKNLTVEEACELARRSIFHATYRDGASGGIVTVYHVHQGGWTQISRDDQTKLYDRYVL
The experiment in a line: Trypanosoma cruzi proteasome chymotrypsin-like activity (TcProtChymo) assay. Also: in the data most compounds retested in dose-response had high values. The assay is classed as functional. Particulars: 9.37 µM.

The next assay is filed under the species Homo sapiens. The experiment in a line: To identify inhibition of the IFN signalling (Jak-Stat) pathway via expression of an eGFP reporter gene under the control of an IFN-stimulated response element (ISRE) containing MxA promoter. Particulars: 30 µM. The assay is classed as functional. On the technique in general: In a reporter assay the amount or activity of a reporter protein is the signal.

The target in assay [7] is T4, Tyrosyl-tRNA synthetase, putative (Trypanosoma cruzi (strain CL Brener)) (UniProt Q4DSP6).
T4 sequence (whole entry): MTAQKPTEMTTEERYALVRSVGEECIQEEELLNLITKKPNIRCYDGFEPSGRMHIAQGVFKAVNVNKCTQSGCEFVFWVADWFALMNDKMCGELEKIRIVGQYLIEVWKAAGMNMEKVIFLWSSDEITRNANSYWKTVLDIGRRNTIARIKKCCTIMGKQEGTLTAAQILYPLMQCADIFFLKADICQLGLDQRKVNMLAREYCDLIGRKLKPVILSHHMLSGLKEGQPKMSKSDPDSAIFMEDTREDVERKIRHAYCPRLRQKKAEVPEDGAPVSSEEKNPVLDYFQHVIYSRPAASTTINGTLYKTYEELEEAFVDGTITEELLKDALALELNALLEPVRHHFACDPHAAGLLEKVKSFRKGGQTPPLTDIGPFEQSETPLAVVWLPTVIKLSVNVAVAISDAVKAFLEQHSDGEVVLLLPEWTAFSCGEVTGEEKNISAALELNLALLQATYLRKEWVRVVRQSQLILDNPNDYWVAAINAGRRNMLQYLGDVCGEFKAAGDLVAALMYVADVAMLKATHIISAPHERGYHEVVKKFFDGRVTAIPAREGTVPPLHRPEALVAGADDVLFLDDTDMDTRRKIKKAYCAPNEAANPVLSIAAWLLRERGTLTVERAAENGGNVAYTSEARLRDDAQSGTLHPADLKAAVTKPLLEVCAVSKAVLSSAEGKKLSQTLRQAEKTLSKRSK
The assay is described as follows: Trypanosoma cruzi tyrosyl tRNA synthetase (TcYRS) _High Tyrosine SOP. Also: in the data most compounds retested in dose-response had high values. To be noted: 30 µM. The assay is classed as functional.

Assay [8] concerns the target T4, Tyrosyl-tRNA synthetase, putative (Trypanosoma cruzi (strain CL Brener)). The assay is described as follows: Trypanosoma cruzi tyrosyl tRNA synthetase (TcYRS) SOP. The assay is classed as functional. To be noted: 30 µM.
Assay [9] addresses Chromo domain-containing protein 1 (Saccharomyces cerevisiae (strain ATCC 204508 / S288c) (Baker's yeast)) (UniProt P32657). The experiment in a line: ScCHD-1 Enzyme Inhibition Assay. Also: in the data most compounds retested in dose-response had high values. The assay is classed as functional. Particulars: 30 µM.

Structures are written as SMILES. For some of these results: Results with a measured potency or affinity are listed apart.

Sequence of Chromo domain-containing protein 1 (Saccharomyces cerevisiae (strain ATCC 204508 / S288c) (Baker's yeast)) (P32657 whole entry, the tested form may be a part): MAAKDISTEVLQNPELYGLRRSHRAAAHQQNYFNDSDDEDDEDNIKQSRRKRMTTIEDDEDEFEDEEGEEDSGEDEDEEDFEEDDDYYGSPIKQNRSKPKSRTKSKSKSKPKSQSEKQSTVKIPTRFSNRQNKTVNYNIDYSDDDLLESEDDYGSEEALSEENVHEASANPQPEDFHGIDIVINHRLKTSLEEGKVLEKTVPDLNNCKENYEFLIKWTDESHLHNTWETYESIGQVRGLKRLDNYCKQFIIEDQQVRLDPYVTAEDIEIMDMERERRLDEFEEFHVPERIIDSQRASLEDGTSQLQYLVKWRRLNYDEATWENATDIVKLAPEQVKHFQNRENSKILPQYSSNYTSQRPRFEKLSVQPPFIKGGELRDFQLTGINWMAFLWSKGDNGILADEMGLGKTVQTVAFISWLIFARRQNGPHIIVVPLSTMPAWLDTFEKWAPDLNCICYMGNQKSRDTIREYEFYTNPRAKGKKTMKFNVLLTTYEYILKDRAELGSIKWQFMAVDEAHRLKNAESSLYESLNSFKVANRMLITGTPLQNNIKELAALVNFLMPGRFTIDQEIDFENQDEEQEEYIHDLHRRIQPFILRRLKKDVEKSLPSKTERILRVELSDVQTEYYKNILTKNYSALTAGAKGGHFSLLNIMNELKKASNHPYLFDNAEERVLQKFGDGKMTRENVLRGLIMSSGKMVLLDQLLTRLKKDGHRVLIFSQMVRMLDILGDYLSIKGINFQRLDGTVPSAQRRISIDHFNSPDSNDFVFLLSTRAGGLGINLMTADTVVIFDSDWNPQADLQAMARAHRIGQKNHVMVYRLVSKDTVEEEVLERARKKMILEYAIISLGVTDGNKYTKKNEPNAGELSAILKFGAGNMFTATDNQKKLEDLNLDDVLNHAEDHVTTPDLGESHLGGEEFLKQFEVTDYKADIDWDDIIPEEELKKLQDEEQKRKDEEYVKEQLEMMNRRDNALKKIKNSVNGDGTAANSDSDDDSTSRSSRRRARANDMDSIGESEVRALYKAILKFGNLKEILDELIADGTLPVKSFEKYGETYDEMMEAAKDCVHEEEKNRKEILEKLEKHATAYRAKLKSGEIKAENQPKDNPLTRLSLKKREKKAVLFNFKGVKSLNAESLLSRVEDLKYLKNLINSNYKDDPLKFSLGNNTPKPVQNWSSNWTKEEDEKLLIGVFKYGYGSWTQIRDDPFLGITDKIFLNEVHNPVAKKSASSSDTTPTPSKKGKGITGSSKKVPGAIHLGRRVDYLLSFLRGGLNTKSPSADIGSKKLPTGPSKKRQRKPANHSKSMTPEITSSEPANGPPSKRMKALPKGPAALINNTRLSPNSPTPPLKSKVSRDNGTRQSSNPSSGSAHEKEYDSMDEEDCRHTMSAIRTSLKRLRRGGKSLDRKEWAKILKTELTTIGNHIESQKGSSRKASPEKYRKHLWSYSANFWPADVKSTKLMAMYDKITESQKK
Sequence of Protein translocase subunit SecA (Escherichia coli (strain K12)) (P10408 whole entry): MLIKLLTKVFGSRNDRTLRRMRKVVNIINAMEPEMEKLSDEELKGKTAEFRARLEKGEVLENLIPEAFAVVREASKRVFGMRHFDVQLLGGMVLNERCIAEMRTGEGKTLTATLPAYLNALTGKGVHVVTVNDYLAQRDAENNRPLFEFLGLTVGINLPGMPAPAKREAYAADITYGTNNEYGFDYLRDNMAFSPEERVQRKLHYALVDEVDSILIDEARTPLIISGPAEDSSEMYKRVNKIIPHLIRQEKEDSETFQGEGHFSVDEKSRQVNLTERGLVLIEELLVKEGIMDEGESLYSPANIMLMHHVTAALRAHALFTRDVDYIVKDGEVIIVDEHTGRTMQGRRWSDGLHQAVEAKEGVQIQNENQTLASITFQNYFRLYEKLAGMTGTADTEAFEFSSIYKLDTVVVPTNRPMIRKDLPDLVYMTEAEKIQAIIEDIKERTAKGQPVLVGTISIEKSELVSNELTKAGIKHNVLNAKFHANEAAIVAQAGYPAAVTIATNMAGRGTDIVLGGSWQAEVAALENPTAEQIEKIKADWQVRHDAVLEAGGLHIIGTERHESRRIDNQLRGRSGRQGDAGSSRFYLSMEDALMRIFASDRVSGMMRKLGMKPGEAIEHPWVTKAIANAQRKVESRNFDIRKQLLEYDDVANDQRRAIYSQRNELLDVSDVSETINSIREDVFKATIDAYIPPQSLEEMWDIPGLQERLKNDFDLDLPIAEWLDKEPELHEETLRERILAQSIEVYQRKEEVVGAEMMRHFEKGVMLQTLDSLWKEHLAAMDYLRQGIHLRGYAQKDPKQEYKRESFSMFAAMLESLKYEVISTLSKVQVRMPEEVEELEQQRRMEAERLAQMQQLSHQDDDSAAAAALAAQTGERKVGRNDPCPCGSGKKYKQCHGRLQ

Consider `COc1cccc(CNCc2c(C(C)C)nn(C)c2N(C)C)c1OC`, for which the Percent Effect was 2% in assay [1]; 10.5% in assay [2]; -0.641% in [3]; -1.37% in assay [4]; -7.33% with Trypanosoma cruzi; 2.68% in assay [5]. For the same compound, the Percent Effect in assay [6] was 16.2%; in the assay filed under Homo sapiens, 8.82%; in [7], 3.43%; in [8], 7.32%; in assay [9], -8.1%.

Consider `CCc1noc(C(C)N2CCN(c3ccc(C#N)cn3)CC2)n1` (stereo unspecified), for which the Percent Effect in assay [1] is -5.24%; in [2], 10.5%; in [3] it was 4.88%; in assay [4], -4.78%; in the assay with Trypanosoma cruzi, -4.58%; in assay [5] it was -1.18%. Besides, the Percent Effect in assay [6] is 14.9%; in the assay listed under Homo sapiens it was 17.9%; in [7], 4.25%; in assay [8] it was 5.2%; in assay [9], -5.13%.

`CCOc1cccc(C(C)NCc2ccc(OC)c(OC)c2OC)c1` (stereo unspecified): the Percent Effect in [1] is -3%; in assay [2], 16%; in assay [3], -4.66%; in assay [4] it was 15.5%; in the assay with Trypanosoma cruzi, 8.08%; in [5] it was 4.69%. Further, the Percent Effect in assay [6] is 11.2%; in the assay filed under Homo sapiens, 43.6%; in [7], 7.1%; in assay [8], 21%; in [9] it was -6.92%.

Take `CCOC(=O)CCCNC(=O)CN1CCN(c2ncccn2)CC1`: the Percent Effect in [1] is -2.22%; in assay [2], 7.79%; in [3], -1.07%; in assay [4] it was 5.04%; in the assay with Trypanosoma cruzi, -3.64%; in assay [5], -112%. Besides, the Percent Effect in assay [6] was 17.5%; in the assay filed under Homo sapiens, 2.75%; in assay [7], 5.38%; in assay [8] it was 8.64%; in [9], -0.631%.

Consider `COc1cccc2c1OCC(NC(=O)NCc1cccs1)C2` (stereo unspecified), for which the Percent Effect is -7.48% in assay [1]; 15.8% in assay [2]; 0.286% in assay [3]; 9.16% in assay [4]; 0.876% in the assay on Trypanosoma cruzi; -2.37% in assay [5]. Moreover, the Percent Effect is 9.11% in assay [6]; 5.73% in the assay listed under Homo sapiens; 4.25% in assay [7]; 13% in assay [8]; -6.35% in assay [9].

With `CCC1=N[C@@]2(CC[C@@H]3CN(S(=O)(=O)CC(C)C)C[C@@H]32)C(=O)N1C`, the Percent Effect is -0.279% in assay [1]; 10.4% in assay [2]; 4.02% in assay [3]; 2.43% in assay [4]; -3.25% in the assay with Trypanosoma cruzi; 7.1% in assay [5]. Besides, the Percent Effect in assay [6] was 13.2%; in the assay filed under Homo sapiens, -9.27%; in assay [7], 5.29%; in assay [8], 16.7%; in [9], -9.12%.

As for `CCCC(C)(C)NC(=O)c1ccc(CC2CC(=O)NC2=O)cc1` (stereo unspecified), the Percent Effect in [1] was -8.33%; in assay [2] it was 8.22%; in [3], 6.89%; in [4], 23.9%; in the assay on Trypanosoma cruzi it was 3.53%; in assay [5], 2.27%. The Percent Effect in assay [6] was 15.1%; in the assay filed under Homo sapiens it was 13.9%; in assay [7], 3.23%; in assay [8] it was 10%; in assay [9], -5.88%.

With `CCc1csc(C2CCCN(C(=O)c3ccc(OC)nn3)C2)n1` (stereo unspecified), the Percent Effect in [1] is -6.61%; in [2], 7.79%; in assay [3] it was -35.3%; in assay [4], 12.8%; in the assay with Trypanosoma cruzi, 0.187%; in assay [5], -0.356%. For the same compound, the Percent Effect is 4.73% in assay [6]; 14.5% in the assay filed under Homo sapiens; 7.77% in assay [7]; 14.6% in assay [8]; -7.71% in [9].

With `CSCCC(=O)N1CCCC1c1ccsc1` (stereo unspecified), the Percent Effect is 0.213% in assay [1]; 9.72% in [2]; 0.426% in assay [3]; -10.9% in assay [4]; -4.76% in the assay with Trypanosoma cruzi; -1.32% in [5]. The Percent Effect is 18.8% in assay [6]; 30.2% in the assay filed under Homo sapiens; 4.21% in assay [7]; 0% in [8]; 103% in assay [9].

For the compound `CC(NCc1cccnc1)c1ccc(OCC(=O)NC2CC2)cc1` (stereo unspecified), the Percent Effect in [1] is -4.57%; in assay [2], 1.27%; in assay [3], 10.2%; in assay [4], 0.488%; in the assay on Trypanosoma cruzi, -2.15%; in [5], -0.215%. Also, the Percent Effect was 12.2% in assay [6]; -0.549% in the assay listed under Homo sapiens; -2.08% in assay [7]; -2.53% in assay [8]; 4.29% in assay [9].

As to `CC(NC(=O)NCC1(c2ccc(F)cc2)CCC1)c1nncn1C` (stereo unspecified), the Percent Effect was -5.85% in assay [1]; 15.8% in [2]; 2.85% in [3]; 8.69% in assay [4]; -3.83% with Trypanosoma cruzi; 0% in assay [5]. In addition, the Percent Effect in [6] is 2.62%; in the assay listed under Homo sapiens, 7.23%; in [7], 6.4%; in [8], 23.5%; in assay [9], 2.89%.
